Measured values as given in PubChem BioAssay (NCI).
About 83,000 compounds went through this panel and 20% of them were active in at least one assay; those are over-represented in the sample as a whole.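 In brief: 96-well plates, 48 h treatment, single concentration, percent growth endpoint.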 Activity calls are given as the source filed them. The calls were made as follows: active = growth percent below 10; inactive = the rest.

Columns and labels:
Test in all cases: NCI-60 one-dose screen, 48 h (100 = growth as untreated, 0 = no growth, -100 = all killed)
Details in all cases: 10 µM unless noted
HCT-15 colon = tested on: HCT-15 colon
HT29 colon = tested on: HT29 colon
SNB-75 CNS = tested on: SNB-75 CNS
SNB-19 CNS = tested on: SNB-19 CNS
U251 CNS = tested on: U251 CNS
PC-3 prostate = tested on: PC-3 prostate
SK-MEL-5 melanoma = tested on: SK-MEL-5 melanoma
UACC-62 melanoma = tested on: UACC-62 melanoma
LOX IMVI melanoma = tested on: LOX IMVI melanoma
SK-MEL-28 melanoma = tested on: SK-MEL-28 melanoma
EKVX NSCLC = tested on: EKVX NSCLC
SN12C renal = tested on: SN12C renal
UO-31 renal = tested on: UO-31 renal
TK-10 renal = tested on: TK-10 renal
ACHN renal = tested on: ACHN renal
CAKI-1 renal = tested on: CAKI-1 renal
CCRF-CEM leukemia = tested on: CCRF-CEM leukemia
MOLT-4 leukemia = tested on: MOLT-4 leukemia
SK-MEL-2 melanoma = tested on: SK-MEL-2 melanoma
A498 renal = tested on: A498 renal

Measured: growth

Nc1nc(-c2cccc([N+](=O)[O-])c2)c(N=Nc2ccccc2)s1
inactive: HCT-15 colon 38.3% | HT29 colon 61.3% | SNB-75 CNS 63.2% | SNB-19 CNS 81.2% | U251 CNS 54.3% | PC-3 prostate 51.2% | SK-MEL-5 melanoma 42.5% | UACC-62 melanoma 64% | LOX IMVI melanoma 53.5% | SK-MEL-28 melanoma 65% | EKVX NSCLC 51.8% | SN12C renal 71% | UO-31 renal 62.2% | TK-10 renal 81.7% | ACHN renal 63.2% | CAKI-1 renal 39.3% | CCRF-CEM leukemia 48.4% | MOLT-4 leukemia 50.8%

COc1ccc(-n2c(SCc3nnc(NC(=O)c4ccc(Br)cc4)s3)nc3cc(OC)c(OC)cc3c2=O)cc1
inactive: HCT-15 colon 85.1% | HT29 colon 104% | SNB-75 CNS 93.4% | SNB-19 CNS 89.6% | U251 CNS 86.3% | PC-3 prostate 87.9% | SK-MEL-5 melanoma 91.8% | UACC-62 melanoma 91.4% | LOX IMVI melanoma 90.5% | SK-MEL-28 melanoma 88.7% | EKVX NSCLC 91.1% | SN12C renal 91% | UO-31 renal 84.2% | TK-10 renal 118% | ACHN renal 97.5% | CAKI-1 renal 83.8% | CCRF-CEM leukemia 90.9% | MOLT-4 leukemia 105%

COc1ccc(-c2nc3cc(Cl)c(Cl)cc3n2CC(=O)N=Nc2c(O)[nH]c3ccc(OC)cc23)cc1
active: LOX IMVI melanoma 7.13%
inactive: HCT-15 colon 43.7% | HT29 colon 55.2% | SNB-75 CNS 65.3% | SNB-19 CNS 80% | U251 CNS 77.8% | PC-3 prostate 63.8% | SK-MEL-5 melanoma 61.2% | UACC-62 melanoma 53.4% | SK-MEL-28 melanoma 48.6% | EKVX NSCLC 62.9% | SN12C renal 49.7% | UO-31 renal 69.9% | TK-10 renal 97.3% | ACHN renal 43.5% | CAKI-1 renal 59.4% | CCRF-CEM leukemia 61.6% | MOLT-4 leukemia 78.7%

CN1CCN(Cc2ccc(NC(=O)c3cncc(C#Cc4cnn5cccnc45)c3)cc2C(F)(F)F)CC1
inactive: HT29 colon 17.5% | SNB-75 CNS 62.4% | SNB-19 CNS 29% | U251 CNS 36.2% | PC-3 prostate 30.8% | SK-MEL-5 melanoma 17.7% | UACC-62 melanoma 23.8% | SK-MEL-28 melanoma 12.1% | EKVX NSCLC 46.6% | UO-31 renal 22.3% | TK-10 renal 32.8% | ACHN renal 11.2% | CAKI-1 renal 21.6%
active: HCT-15 colon 4.11% | LOX IMVI melanoma -33.3% | SN12C renal 8.93% | CCRF-CEM leukemia 2.51% | MOLT-4 leukemia 6.57%

Nc1nc(-c2cccc([N+](=O)[O-])c2)c(N=Nc2cccc([N+](=O)[O-])c2)s1
active: SNB-75 CNS -8.63% | U251 CNS -43% | TK-10 renal 7.2%
inactive: HCT-15 colon 62% | HT29 colon 94.2% | SNB-19 CNS 20.9% | PC-3 prostate 74.7% | SK-MEL-5 melanoma 63.9% | UACC-62 melanoma 54.7% | LOX IMVI melanoma 13.4% | SK-MEL-28 melanoma 61.3% | EKVX NSCLC 78.1% | SN12C renal 22.5% | UO-31 renal 13.5% | ACHN renal 11.5% | CAKI-1 renal 34.5% | CCRF-CEM leukemia 95.2% | MOLT-4 leukemia 112%

Cc1nc2ncc(-c3ccc4ncnc(NCc5ccccc5)c4c3)cc2[nH]1
active: A498 renal -18.2%
inactive: HCT-15 colon 103% | HT29 colon 82.8% | SNB-75 CNS 13% | SNB-19 CNS 67.7% | U251 CNS 75.4% | PC-3 prostate 40.8% | SK-MEL-5 melanoma 82.8% | UACC-62 melanoma 64.3% | LOX IMVI melanoma 41.3% | SK-MEL-2 melanoma 74% | EKVX NSCLC 25.3% | SN12C renal 32.3% | UO-31 renal 45.4% | TK-10 renal 22.6% | ACHN renal 64.9% | CAKI-1 renal 19.3% | CCRF-CEM leukemia 68.5%

COc1ccc(/C=N/NC(=O)c2cn(C3CC3)c3c(OC)c(N4CC5CCCNC5C4)c(F)cc3c2=O)cc1 (stereo unspecified)
inactive: HCT-15 colon 47.6% | HT29 colon 32.4% | SNB-75 CNS 93.1% | SNB-19 CNS 96.6% | U251 CNS 89.4% | PC-3 prostate 75.1% | SK-MEL-5 melanoma 87.1% | UACC-62 melanoma 100% | LOX IMVI melanoma 19.6% | SK-MEL-28 melanoma 92.8% | SN12C renal 81% | UO-31 renal 62.4% | TK-10 renal 116% | ACHN renal 88.7% | CAKI-1 renal 82.9% | CCRF-CEM leukemia 63.6% | MOLT-4 leukemia 60.4%

O=C(c1ccc(Cl)cc1)C1[C@H](c2ccc(Cl)cc2)[C@@H](c2ccccc2)NC12C(=O)Nc1ccccc12 (stereo partly specified)
inactive: HCT-15 colon 35.1% | HT29 colon 15.4% | SNB-75 CNS 51.1% | SNB-19 CNS 70.3% | U251 CNS 45.8% | PC-3 prostate 29.1% | SK-MEL-5 melanoma 75.1% | UACC-62 melanoma 52.8% | LOX IMVI melanoma 42.4% | SK-MEL-2 melanoma 72.5% | EKVX NSCLC 58.6% | SN12C renal 16.6% | UO-31 renal 43.8% | TK-10 renal 78.8% | ACHN renal 34.5% | CAKI-1 renal 37% | A498 renal 74.3% | CCRF-CEM leukemia 53.9% | MOLT-4 leukemia 21.1%

NC(N)=Nc1ccc(Oc2cccc(NC(N)=Nc3ccc(I)cc3F)c2)cc1
inactive: HCT-15 colon 86.9% | HT29 colon 62.5% | SNB-75 CNS 73.2% | SNB-19 CNS 20.7% | U251 CNS 47.4% | PC-3 prostate 27.5% | SK-MEL-5 melanoma 74% | UACC-62 melanoma 77.8% | LOX IMVI melanoma 48% | SK-MEL-2 melanoma 85.9% | EKVX NSCLC 71.6% | SN12C renal 54.3% | UO-31 renal 95.7% | TK-10 renal 85.7% | ACHN renal 101% | CCRF-CEM leukemia 77.3% | MOLT-4 leukemia 78.9%

C#CCn1cccc1CNc1ccc(OC)cc1
active: HCT-15 colon -79.2% | HT29 colon -50.4% | SNB-75 CNS -79.9% | SNB-19 CNS -90.1% | U251 CNS -74.6% | PC-3 prostate -93.3% | SK-MEL-5 melanoma -6.24% | UACC-62 melanoma -91.7% | LOX IMVI melanoma -84.8% | SK-MEL-2 melanoma -14.1% | EKVX NSCLC -83% | SN12C renal -84.3% | UO-31 renal -95.4% | TK-10 renal -77.7% | ACHN renal -95% | CAKI-1 renal -87.6% | CCRF-CEM leukemia -43.6%
inactive: A498 renal 53.8%

Cc1ccc(-n2cc(/C=N/NC(=O)c3ccncc3)c(-c3ccc(S(C)(=O)=O)cc3)n2)cc1
inactive: HCT-15 colon 37% | HT29 colon 76.6% | SNB-75 CNS 95.7% | SNB-19 CNS 89.9% | U251 CNS 97.5% | PC-3 prostate 81.5% | SK-MEL-5 melanoma 94.5% | UACC-62 melanoma 76.9% | LOX IMVI melanoma 74% | SK-MEL-2 melanoma 97.7% | EKVX NSCLC 95.2% | SN12C renal 89.4% | UO-31 renal 80.4% | TK-10 renal 118% | ACHN renal 98% | CAKI-1 renal 90.2% | A498 renal 88.2% | CCRF-CEM leukemia 84% | MOLT-4 leukemia 70.4%

Cc1ccc2sc3c(c2c1)OC(N)=C(C#N)C3c1cccc(F)c1 (stereo unspecified)
inactive: SNB-19 CNS 35% | UACC-62 melanoma 18.3% | SK-MEL-28 melanoma 51.3% | SN12C renal 10.4% | UO-31 renal 25.9% | TK-10 renal 36.1% | ACHN renal 20.6% | CAKI-1 renal 16.5% | CCRF-CEM leukemia 16.1% | MOLT-4 leukemia 17.5%
active: HCT-15 colon 6.97% | HT29 colon -19.6% | SNB-75 CNS -0.701% | U251 CNS 2.42% | PC-3 prostate 9.24% | LOX IMVI melanoma 8.96%

Cc1ccc(N2C(=O)/C(=C/C=C/c3ccco3)SC2=S)cc1
inactive: HCT-15 colon 88.4% | HT29 colon 102% | SNB-75 CNS 98.1% | SNB-19 CNS 92.4% | U251 CNS 93.8% | PC-3 prostate 73.3% | UACC-62 melanoma 89% | LOX IMVI melanoma 96.2% | SK-MEL-28 melanoma 95.8% | EKVX NSCLC 95.4% | SN12C renal 91.4% | UO-31 renal 84% | TK-10 renal 117% | ACHN renal 101% | CAKI-1 renal 90.4% | CCRF-CEM leukemia 61.2%
active: MOLT-4 leukemia 9.93%

CNC(=O)c1cc(Oc2ccc3nc(NC(=O)c4cc(N5CCOCC5)cc(C(F)(F)F)c4)sc3c2)ccn1
inactive: HCT-15 colon 58.9% | HT29 colon 62.3% | SNB-75 CNS 71.6% | SNB-19 CNS 92.9% | U251 CNS 72.3% | PC-3 prostate 46.7% | UACC-62 melanoma 72.4% | LOX IMVI melanoma 83.5% | SK-MEL-28 melanoma 81.1% | EKVX NSCLC 70.7% | SN12C renal 83.1% | UO-31 renal 87.8% | TK-10 renal 92.3% | ACHN renal 87.9% | CAKI-1 renal 82.2% | CCRF-CEM leukemia 67.3% | MOLT-4 leukemia 65.5%

COc1cc(OC)c(S(N)(=O)=O)cc1C(C)=O
inactive: HCT-15 colon 103% | HT29 colon 103% | SNB-75 CNS 130% | SNB-19 CNS 101% | U251 CNS 105% | PC-3 prostate 94.9% | UACC-62 melanoma 100% | LOX IMVI melanoma 105% | SK-MEL-28 melanoma 107% | EKVX NSCLC 102% | SN12C renal 97.2% | UO-31 renal 97.4% | TK-10 renal 94.9% | ACHN renal 107% | CAKI-1 renal 95.6% | CCRF-CEM leukemia 109%

CC(=O)c1cc(C(=O)c2ccc(Br)cc2)n2cc(C)cc(C)c12
inactive: HCT-15 colon 74.6% | HT29 colon 94.9% | SNB-75 CNS 89.8% | SNB-19 CNS 90.5% | U251 CNS 101% | PC-3 prostate 87.1% | SK-MEL-5 melanoma 66.3% | UACC-62 melanoma 82.6% | LOX IMVI melanoma 86.3% | SK-MEL-2 melanoma 102% | EKVX NSCLC 71.7% | SN12C renal 90.8% | UO-31 renal 84.8% | TK-10 renal 103% | ACHN renal 98.9% | A498 renal 76.8% | CCRF-CEM leukemia 97% | MOLT-4 leukemia 87%

CC(=O)C1=C(C)NC(NNC(N)=S)=NC1c1ccccc1 (stereo unspecified)
active: A498 renal 2.72%
inactive: HCT-15 colon 105% | HT29 colon 109% | SNB-75 CNS 41.1% | SNB-19 CNS 98.8% | U251 CNS 106% | PC-3 prostate 99.9% | SK-MEL-5 melanoma 96.7% | UACC-62 melanoma 93.3% | LOX IMVI melanoma 88.2% | SK-MEL-2 melanoma 96.9% | EKVX NSCLC 70.9% | SN12C renal 83.8% | UO-31 renal 59.5% | TK-10 renal 56.8% | ACHN renal 101% | CAKI-1 renal 64.7% | CCRF-CEM leukemia 95.5% | MOLT-4 leukemia 114%
